Measurements as given in PubChem BioAssay (NCATS).
Results filed as inconclusive are left out. A call without a number means that no potency is given here. Values without a mark were called inactive. Activity calls are given as the source filed them. Calls follow the shape of the dose curve; as a rule, active = well fitted curve in the direction sought with a large enough effect; inconclusive = small, poorly fitted or top-dose-only effect, or another doubt; inactive = no such curve, though single readings can be large; an effect the other way counts as inactive or inconclusive.

Tests used:
[1] = system: Zika virus NS2B-NS3 protease (unlinked); assay: Optimization of GU AMC qHTS for Zika virus inhibitors: Unlinked NS2B-NS3 protease assay (AID 1347151); also: series mostly up to about 52 µM; nearly all actives have a fitted effect of over 80% in size
In short: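 Noncovalent NS2B hydrophilic domain–NS3 protease complex (25 nM final) in 10 mM Tris-HCl pH 8.0, 0.01% Tween 20; AMC substrate, room temperature 15 min (~20% conversion); fluorescence change normalized, 4-parameter Hill fit.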

[2] = system: Zika virus NS2B-NS3 protease; assay: Primary screen GU AMC qHTS for Zika virus inhibitors (AID 1347154); also: nearly all actives have a fitted effect of over 70% in size
In short: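 Fluorogenic AMC-substrate cleavage by noncovalent NS2B-NS3 protease complex (25 nM, pH 8.0 Tris buffer with Tween 20) followed for 15 minutes at room temperature (~20% conversion). Percent inhibition from ex340/em450 signal change, fitted by 4-parameter Hill equation.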

| Compound | Potency [1] | Potency [2] |
| --- | --- | --- |
| Nc1ncnc2c1ncn2[C@@H]1O[C@H](CO)[C@@H](O)[C@H]1O | inactive | inactive |
| CSc1ccc2c(c1)N(CCC1CCCCN1C)c1ccccc1S2 (configuration not stated) | inactive | inactive |
| CCN(CC)CCOC(=O)C1(C2CCCCC2)CCCCC1 | inactive | inactive |
| CSc1ccc2c(c1)C(N1CCN(C)CC1)Cc1ccccc1S2 (configuration not stated) | inactive | inactive |
| NC(=O)c1ncn([C@@H]2O[C@H](CO)[C@@H](O)[C@H]2O)n1 | inactive | inactive |
| CN(C)CCOC(C)(c1ccccc1)c1ccccn1 (configuration not stated) | inactive | inactive |
| CC(=O)OCC(=O)[C@@]1(O)CC[C@H]2[C@@H]3CCC4=CC(=O)CC[C@]4(C)[C@H]3C(=O)C[C@@]21C | inactive | inactive |
| C[C@]12CC[C@@H]3c4ccc(O)cc4CC[C@H]3[C@@H]1CCC2=O | inactive | inactive |
| CN(C)CCC=C1c2ccccc2CCc2ccccc21 | inactive | inactive |
| CN(C)CC[C@@H](c1ccc(Cl)cc1)c1ccccn1 | inactive | inactive |
| O=C1N=C(O)CN1/N=C/c1ccc(-c2ccc([N+](=O)[O-])cc2)o1 | inactive |  |
| CNCC(O)c1ccc(O)c(O)c1 (configuration not stated) | inactive | inactive |
| CC1=C(/C=C/C(C)=C/C=C/C(C)=C/C(=O)O)C(C)(C)CCC1 | inactive | inactive |
| CN1CCN(C2Cc3ccccc3Sc3ccc(Cl)cc32)CC1 (configuration not stated) | inactive | inactive |
| COCCOC(=O)C1=C(C)NC(C)=C(C(=O)OC/C=C/c2ccccc2)C1c1cccc([N+](=O)[O-])c1 (configuration not stated) | inactive | inactive |
| CC(CN1c2ccccc2Sc2ccccc21)N(C)C (configuration not stated) | inactive | inactive |
| COC(=O)C1=C(C)NC(C)=C(C(=O)OC)C1c1ccccc1[N+](=O)[O-] | inactive | inactive |
| C[C@H]1O[C@@H](n2cc(F)c(=O)[nH]c2=O)[C@H](O)[C@@H]1O | inactive | inactive |
| CC(C)C(=O)c1c(C(C)C)nn2ccccc12 | inactive | inactive |
| CCCCN(CCCC)CC(O)c1cc(Cl)cc2c1-c1ccc(Cl)cc1/C2=C/c1ccc(Cl)cc1 (configuration not stated) | inactive | inactive |
| CCCn1cnc2c1c(=O)n(CCCCC(C)=O)c(=O)n2C | inactive | inactive |
| NCCNCCNCCN |  | inactive |
